Results published in ChEMBL document CHEMBL3988442, “University of Dundee, Small-Polar-MMV Screening Library” (2021).
In all, about 48,000 compounds went through this assay and about 13,000 (27%) showed an effect of 50% or more. This is one part of the list.

system: Wolbachia pipientis; assay: Anti-Wolbachia Cell-Based Screen; format: functional; set-up: scale not given: in the data most compounds retested in dose-response had high values; conditions: 5 µM

Row | SMILES | Percent Effect [%]
1 | CC(C#N)CN(C)C(=O)c1cn(-c2ccc(Br)cc2)cn1 (stereo unspecified) | 17.58
2 | CCCn1c(NC(=O)CNC(=O)OCC)nc2ccccc21 | -6.336
3 | O=C(Cc1ccco1)N1C[C@H]2CCC[C@@]2(COc2cccnc2)C1 | -23.92
4 | CCN(c1ccc(C(=O)N2CCC(C(N)=O)CC2)cc1)S(=O)(=O)CC | 125.1
5 | Cc1nc(Nc2cnccn2)cc(C2CCCN2)n1.Cl (stereo unspecified) | 92.06
6 | CC(C(=O)NCc1ccc(F)cc1)N(C)CCN1CCOCC1 (stereo unspecified) | 8.931
7 | NCCO[C@H]1C[C@@H](O)C12CCN(C(=O)COc1cccc(Cl)c1)CC2 | -10.97
8 | CN1[C@H](Cn2cccn2)C[C@@H]2CN(Cc3cccs3)CC[C@@H]21.O=C(O)C(F)(F)F.O=C(O)C(F)(F)F.O=C(O)C(F)(F)F | 118
9 | COc1ccc(OCCCN2CCOC(Cn3cccn3)C2)cc1 (stereo unspecified) | 1.876
10 | Cc1c(Cn2cc(Cl)c(N)n2)cnn1C | -4.897
11 | CC(C)(C)N1CC(C(=O)N2CCN(CCn3cccc3)CC2)CC1=O (stereo unspecified) | -2.783
12 | O=C(O)C(F)(F)F.O=C(O)C(F)(F)F.c1ccc(CN2CCC3(CC2)CN(c2ccccn2)CCO3)nc1 | 2.249
13 | COc1cc(C(=O)NS(=O)(=O)c2cccc(C#N)c2)cc(OC)c1C | 111.6
14 | O=C1N(CCCc2ccccc2)CCCC1(O)CN1CCC(CO)CC1 (stereo unspecified) | -7.352
15 | O=C(CCc1cc(O)no1)N1CCCC(COc2ccccc2F)C1 (stereo unspecified) | -3.381
16 | CN(CCC(O)c1ccccc1)c1cc(C2CC2)ncn1 (stereo unspecified) | 7.591
17 | O=C(NC[C@H]1OC[C@@H](NCc2ccc(F)cc2)[C@@H]1O)c1ccncc1 | -2.517
18 | Cc1ccsc1[C@@H]1CCN(C(=O)CCC(=O)N2CCCCCC2)C[C@H]1O | -6.445
19 | CCOCCCNc1nc2c(s1)c(C)nn2C | 6.024
20 | CCCc1cc(C(=O)NCCCn2nnc3ccccc32)no1 | 2.161
21 | O=C(COc1ccc2c(c1)CCC2)N1CCCC(n2cccn2)C1 (stereo unspecified) | 22.49
22 | Nc1c(Cl)cnn1C1CCN(Cc2ccccc2)C1 (stereo unspecified) | -6.784
23 | CCS(=O)(=O)N1CCc2nc(N3CCCC3)nc(N(C)C)c2CC1 | 3.292
24 | Cc1nnsc1CN1C[C@@H]2CC[C@H](C1)N(Cc1c(C)noc1C)C2=O | 10.64
25 | O=C(CCn1ccc(=O)[nH]c1=O)N1CCC(Oc2ccccn2)CC1 | 4.456
26 | CCCc1nc(N2CCN(CC)CC2)c2c(n1)c(C)nn2CC | -11.71

Row | SMILES | Percent Effect [%]
27 | CCn1cnnc1Cc1nc2c([nH]1)CC(c1ccc(Cl)cc1)CNC2=O (stereo unspecified) | 5.995
28 | CC(=O)N1CCCC(c2ccnc(Nc3cnccn3)c2)C1 (stereo unspecified) | 134
29 | O=C(CCC1CCCN(C(=O)CCN2CCCCO2)C1)N1CCCC1 (stereo unspecified) | 3.672
30 | Cc1cc(C)c2nc(C)c(C(=O)N3CCC(N4CCCC4)CC3)cc2c1 | 84.44
31 | CCc1nnc(CNC(=O)CCCN2CCCCC2)s1 | -1.719
32 | Cc1cccc(CN(C)Cc2nc3c(cnn3C)c(=O)[nH]2)c1 | -4.984
33 | COCC(=O)N1CCCC(C)(c2nncn2C)C1 (stereo unspecified) | 100.7
34 | CCNc1c(C#N)c(=O)n(C)c(=O)n1C | 7.391
35 | CN1CCCC(N(C)S(=O)(=O)c2cccc3ncccc23)C1 (stereo unspecified) | 142.2
36 | CS(=O)(=O)N1CC2(CCN(C3COC3)C2)Cc2ccccc21 (stereo unspecified) | 109.7
37 | Cc1noc(C)c1C(=O)N1C[C@@H]2CCCO[C@@H]2[C@H](N(C)C)C1 | 3.092
38 | CN(CCc1ccncc1)CC1CCCN1c1cccnn1 (stereo unspecified) | 116.4
39 | CCOc1cccc(CNc2ccccc2C(=O)OC)c1O | 0.1063
40 | CC1CCN(C(=O)CSCCN2CCOCC2)CC1 | 94.74
41 | CCC1CCCCN1C(=O)Cn1cnc(C#N)n1 (stereo unspecified) | -4.598
42 | Cc1ccsc1C(=O)N1CCC2(CC(N(C)c3ccncn3)C2)C1 (stereo unspecified) | 125
43 | Cl.c1cnc2c(c1)cc(C1CCOCC1)n2CCN1CCOCC1 | -3.513
44 | CCOCC(=O)N1CCC[C@]2(C[C@@H](OCc3ccncc3)CO2)C1 | 2.897
45 | CCSCCNC(=O)Nc1cc(C(=O)N2CCOCC2)ccc1Cl | 4.121
46 | CCN(CC)CCn1cnc(-c2ccccc2)c1-c1ncc[nH]1 | -14.65
47 | COC(=O)NCCC(=O)NCC1(c2cccc(Cl)c2)CC1 | 6.503
48 | COC(=O)c1cc(NC(=O)NCC2CCS(=O)(=O)C2)ccc1Cl (stereo unspecified) | -31.29
49 | Cc1nc(C(=O)N2CCN(C(=O)N(C)C)[C@@H]3CS(=O)(=O)C[C@@H]32)cs1 | -0.3934
50 | COCCNC(=O)C(C)N1CCN(C)CC1.O=C(O)C(=O)O (stereo unspecified) | 114.3
51 | COCC1CN(C(=O)Nc2cc(C(F)(F)F)ccc2F)CCO1 (stereo unspecified) | -13.47
52 | CCNC(=O)NC(=O)CN1CCOC(c2cccc(Br)c2)C1 (stereo unspecified) | -11.97

Row | SMILES | Percent Effect [%]
53 | Cl.Cl.OC(CN1CCN(Cc2cccc(F)c2)CC1)C1CC1 (stereo unspecified) | -1.915
54 | CN(C)c1cnn(CC(=O)N2CCN(Cc3cccs3)CC2)c(=O)c1 | 2.186
55 | Cc1ccc2c(c1)[C@@H](CC(=O)N(C)C)CCO2 | 103.2
56 | O=C(c1ccoc1)N1CCO[C@]2(CCC[C@@H]2COCc2ccncc2)C1 | -6.569
57 | CC(=O)Nc1ccc(CNC(=O)CNCc2snnc2C)cc1 | -4.998
58 | CC(=O)N(C)CC(=O)Nc1cnc(-n2ccnc2C)nc1 | 9.823
59 | NC(=O)C1CCN(CC(=O)N2CCCC2c2ccsc2)CC1 (stereo unspecified) | -14.97
60 | CC(C)(CNC(=O)NCCc1ccn(-c2ccccc2)n1)C(N)=O | 145.8
61 | O=C1CCOCCN1Cc1ccc(Cl)c(F)c1 | -26.47
62 | CC(=O)N(C)c1nc(CN2CCCC2Cn2cncn2)cs1 (stereo unspecified) | 102
63 | CCSc1ccccc1C(=O)NCCN1CCC(c2cccs2)CC1 | 153.4
64 | Cc1ncsc1C(=O)N1CCCC(c2nccn2Cc2cscn2)C1 (stereo unspecified) | -18.71
65 | Cc1nc[nH]c1CN1CCn2nc(CN3CC[C@H](F)C3)cc2C1 | -2.245
66 | COc1ccc(CN2CC(O)CN(C(=O)OCC(C)C)CC2=O)cc1 (stereo unspecified) | 126.2
67 | CC(C)c1nn(C)c(N(C)C)c1CNCC(O)c1cccc(F)c1 (stereo unspecified) | 133.5
68 | Cn1cc(C2CC3(CCN(C(=O)c4ccsc4)CC3)NC2=O)cn1 (stereo unspecified) | -8.602
69 | COc1cn(-c2ccccc2)nc1C(=O)NCCCN1CCCC(C)C1 (stereo unspecified) | 0.4079
70 | CCc1cc(C(=O)N2CCC3(CCCN(CCOC)C3=O)C2)cs1 (stereo unspecified) | -4.642
71 | CC(C#N)NS(=O)(=O)c1cccc(C(C)C)c1 (stereo unspecified) | 0.8918
72 | NC(=O)C1(c2cnccn2)CCCN1Cc1ccc(F)c(F)c1 (stereo unspecified) | 80.27
73 | CC(=O)N1CCC(N2CCN3C(=O)N(c4ccccc4)C[C@H]3C2)CC1 | -6.558
74 | CCn1c(C)nnc1CN(C)C1CCN(Cc2nccn2C)C1 (stereo unspecified) | -10.2
75 | CCc1ccc(O)c(C(=O)NC2CCN(S(=O)(=O)CC)CC2)c1 | -4.06
76 | O=c1[nH]nc2nc(N3CCOCC3)ccn12 | 3.869
